# Test results as given in the supplement of paper PMC9135407.
# Values joined by “and” are separate entries in the source; they are usually repeats but may differ in a detail not shown here. Identical values can stand only once. Counter-ions that a name gives are not always drawn. Screen size: about 5,800 compounds; about 620 (11%) showed activity. The sample as a whole holds a higher share of actives than the screen did. Values without a mark were called inactive.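 How the source made its calls: active = score above a cut-off or among the top three wells of a plate; in these data no inactive exceeds 0.85.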
# Tested on: primary human hepatic stellate cells (donor 1)
# Assay: scaled lipid accumulation score (0 = DMSO-like, 1 = nortriptyline-like); higher = stronger HSC inactivation (lipid re-accumulation), active = hit call of the paper
# Settings: 48 h
# [1] = library stock concentration: 400 uM
# [2] = library stock concentration: 2 mM
# [3] = library stock concentration: 10 mM
# [4] = library stock concentration: 1 mM
# [5] = library stock concentration: 3.33 mM
# [6] = library stock concentration: 80 uM
smiles,measurement,setting,value
Cc1nc(N)ncc1-c1nc(N2CCOCC2)c2sc(C(C)(C)O)cc2n1,scaled lipid accumulation score,[1],0.092
same,scaled lipid accumulation score,[2],≤ -0.005
same,scaled lipid accumulation score,[3],≤ -0.005
O=C(CCCCc1ccccc1)C(F)(F)C(F)(F)F,scaled lipid accumulation score,[4],≤ 0
CC1CC(OC(=O)C(O)c2ccccc2)CC(C)(C)C1 (stereo not drawn) [Cyclandelate],scaled lipid accumulation score,[5],≤ 0
same,scaled lipid accumulation score,[3],0.196
CC1CC(OC(=O)C(O)c2ccccc2)CC(C)(C)C1 (stereo not drawn),scaled lipid accumulation score,[3],0.065
COc1cc2c(cc1OC)-c1[nH]nc(Nc3cccc(F)c3)c1C2 [PDGF Receptor Tyrosine Kinase Inhibitor IV],scaled lipid accumulation score,[5],0.044
COc1cc2c(cc1OC)-c1[nH]nc(Nc3cccc(F)c3)c1C2,scaled lipid accumulation score,[6],≤ -0.001
same,scaled lipid accumulation score,[1],≤ -0.001
same,scaled lipid accumulation score,[4],≤ 0
same,scaled lipid accumulation score,[2],0.073
same,scaled lipid accumulation score,[3],0.232
O[C@H]1[C@H](O)[C@@H](O)[C@@H]2O[C@@H]2[C@@H]1O (racemic) [Conduritol b epoxide],scaled lipid accumulation score,library stock concentration: 12.3 mM,≤ 0
Cc1cc(O)c(C=O)c2c1C(=O)Oc1c(C)c(O)c3c(c1O2)C(O)OC3=O (stereo not drawn) [Norstictic acid],scaled lipid accumulation score,[3],≤ 0
CNCCC(Oc1ccc(C(F)(F)F)cc1)c1ccccc1 (stereo not drawn) [Fluoxetine],scaled lipid accumulation score,[3],0.637
CN(CC[C@@H](Oc1ccc(C(F)(F)F)cc1)c1ccccc1)CC(=O)[O-].[Li+],scaled lipid accumulation score,[3],0.149
CNCCC(Oc1ccc(C(F)(F)F)cc1)c1ccccc1 (stereo not drawn) [Fluoxetine hydrochloride],scaled lipid accumulation score,[3],0.09
CNCCC(Oc1ccc(C(F)(F)F)cc1)c1ccccc1.Cl (stereo not drawn) [Fluoxetine hydrochloride],scaled lipid accumulation score,,1.05 (active)
CN(CC[C@@H](Oc1ccc(-c2ccccc2)cc1)c1ccc(F)cc1)CC(=O)O [ALX 5407 hydrochloride],scaled lipid accumulation score,[3],≤ -0.006
CNCC[C@H](Oc1ccc(C(F)(F)F)cc1)c1ccccc1 [S-(+)-Fluoxetine hydrochloride],scaled lipid accumulation score,[3],0.403
O=C(NCc1ccncc1)C12CC3CC(C1)CC(c1ccc(Cl)cc1)(C3)C2,scaled lipid accumulation score,library stock concentration: 13.1 mM,0.27
C[C@H](N[C@@H](CCc1ccccc1)C(=O)O)C(=O)N1Cc2ccccc2C[C@H]1C(=O)O,scaled lipid accumulation score,[3],≤ 0
Cc1[nH]c(/C=C2\C(=O)Nc3ccc(S(=O)(=O)Cc4c(Cl)cccc4Cl)cc32)c(C)c1C(=O)N1CCC[C@@H]1CN1CCCC1 [listing 1 of 2 here],scaled lipid accumulation score,[5],0.429
same,scaled lipid accumulation score,[3],0.553 and 0.41 and 0.638
CN1CCCN(C(=O)c2cccc(-c3ccc(/C=C4/C(=O)Nc5ccc(Cl)cc54)o3)c2)CC1,scaled lipid accumulation score,[5],0.657
same,scaled lipid accumulation score,[3],≤ -0.001
Cc1[nH]c(/C=C2\C(=O)Nc3ccc(S(=O)(=O)N(C)c4cccc(Cl)c4)cc32)c(C)c1C(=O)N1CCN(C)CC1 [Met Kinase Inhibitor],scaled lipid accumulation score,[5],1.38 (active)
O=C1Nc2ccc(Cl)cc2/C1=C/c1cc(Cl)c(O)c(Cl)c1,scaled lipid accumulation score,[6],≤ -0.001
same,scaled lipid accumulation score,[1],≤ -0.001
same,scaled lipid accumulation score,[2],≤ -0.001
same,scaled lipid accumulation score,[3],≤ -0.001
CN1CCN(C(=O)c2cc3cc(Cl)ccc3[nH]2)CC1,scaled lipid accumulation score,[5],0.053
same,scaled lipid accumulation score,[3],0.452
Cc1[nH]c(/C=C2\C(=O)Nc3ccc(S(=O)(=O)Cc4c(Cl)cccc4Cl)cc32)c(C)c1C(=O)N1CCC[C@@H]1CN1CCCC1 [listing 2 of 2 here],scaled lipid accumulation score,[6],1.15 (active)
same,scaled lipid accumulation score,[1],1.16 (active)
same,scaled lipid accumulation score,[2],1.16 (active)
"O=C1Nc2ccc(Cl)cc2/C1=C/c1cc(Cl)c(O)c(Cl)c1 [PKR Inhibitor, Negative Control]",scaled lipid accumulation score,[5],≤ 0
Cc1[nH]c(/C=C2/C(=O)Nc3ccc(S(=O)(=O)N(C)c4cccc(Cl)c4)cc32)c(C)c1C(=O)N1CCN(C)CC1,scaled lipid accumulation score,[2],0.927 (active)
same,scaled lipid accumulation score,[3],1.14 (active)
Cc1[nH]c(/C=C2\C(=O)Nc3ccc(S(=O)(=O)N(C)c4cccc(Cl)c4)cc32)c(C)c1C(=O)N1CCN(C)CC1,scaled lipid accumulation score,[6],0.129
same,scaled lipid accumulation score,[1],0.261
Cc1[nH]c(C=C2C(=O)Nc3ccc(S(=O)(=O)N(C)c4cccc(Cl)c4)cc32)c(C)c1C(=O)N1CCN(C)CC1,scaled lipid accumulation score,[5],1.39 (active)
same,scaled lipid accumulation score,[3],1.27 (active)
COC(=O)C[C@H](NC(=O)[C@H](C)NC(=O)[C@@H](NC(=O)OCc1ccccc1)C(C)C)C(=O)CF,scaled lipid accumulation score,library stock concentration: 10.7 mM,≤ -0.012
CC(=O)N[C@@H](CCC(N)=O)C(=O)O,scaled lipid accumulation score,[3],≤ 0
N#CC(c1ccnc(NCCc2cccnc2)n1)c1nc2ccccc2s1 (stereo not drawn) [JNK Inhibitor V],scaled lipid accumulation score,[5],0.329
N#CC(c1ccnc(NCCc2cccnc2)n1)c1nc2ccccc2s1 (stereo not drawn),scaled lipid accumulation score,[6],≤ 0
same,scaled lipid accumulation score,[1],≤ 0
same,scaled lipid accumulation score,[2],0.058
same,scaled lipid accumulation score,[3],0.62
CC(=O)NCCCCCCNC(C)=O,scaled lipid accumulation score,[3],≤ 0
COc1cc2c(cc1O)[C@@H](Cc1ccc(O)cc1)[N+](C)(C)CC2 [Magnocurarine iodide],scaled lipid accumulation score,[3],0.116
CCOCC(O)COc1ccc(NC(=O)CC[S+](C)C)cc1 (stereo not drawn) [Suplatast Tosylate],scaled lipid accumulation score,[5],≤ 0
same,scaled lipid accumulation score,[3],≤ 0
CCOCC(O)COc1ccc(NC(=O)CC[S+](C)C)cc1 (stereo not drawn) [Suplatast tosylate],scaled lipid accumulation score,[3],≤ -0.001
NC1=NCC2c3ccccc3Cc3ccccc3N12 (stereo not drawn) [Epinastine hydrochloride],scaled lipid accumulation score,[3],0.592
NC1=NCC2c3ccccc3Cc3ccccc3N12 (stereo not drawn) [Epinastine HCl],scaled lipid accumulation score,[5],≤ 0
same,scaled lipid accumulation score,[3],0.038
CCOC(=O)C(Cc1ccc(O)cc1)NC(C)=O (stereo not drawn) [Acetyl tyrosine ethyl ester],scaled lipid accumulation score,[3],≤ 0
CCCCC/C=C/C/C=C/CCCCCCCC(=O)O [Linoelaidic Acid],scaled lipid accumulation score,[4],0.006
C[C@]12CC[C@H](O)CC1=CCC1C2CC[C@]2(C)C(n3cnc4ccccc43)=CCC12 (stereo partly drawn) [Galeterone],scaled lipid accumulation score,[3],1.27 (active)
CC(=O)[C@H]1CC[C@H]2[C@@H]3CC=C4C[C@@H](O)CC[C@]4(C)[C@H]3CC[C@]12C [Pregnenolone],scaled lipid accumulation score,,0.084
same,scaled lipid accumulation score,[5],≤ 0
same,scaled lipid accumulation score,library stock concentration: 6.3 mM,≤ 0
same,scaled lipid accumulation score,[3],≤ 0
C[C@]12CC[C@H](O)CC1=CC[C@@H]1[C@@H]2CC[C@]2(C)C(n3cnc4ccccc43)=CC[C@@H]12 [Galeterone],scaled lipid accumulation score,[5],0.137
N[C@@H](Cc1ccc(O)c([N+](=O)[O-])c1)C(=O)O [Nitrotyrosine],scaled lipid accumulation score,[4],0.016
CC(C)NCCCn1c(Sc2cc3c(cc2I)OCO3)nc2c(N)ncnc21 [listing 1 of 2 here],scaled lipid accumulation score,[3],0.881 (active)
CC(C)NCCCn1c(Sc2cc3c(cc2I)OCO3)nc2c(N)ncnc21 [listing 2 of 2 here],scaled lipid accumulation score,[5],0.728
O=C(CCc1ccc(O)c(O)c1)N[C@@H](CC(=O)OCc1ccccc1)C(=O)OCc1ccccc1,scaled lipid accumulation score,[4],≤ 0
COCCOc1ccc2c(c1)ncn2-c1ccc2cccc(N3CCC(N)CC3)c2n1 [listing 1 of 2 here],scaled lipid accumulation score,[3],0.937 (active)
CC1(COc2ccc3c(c2)ncn3-c2ccc3cccc(N4CCC(N)CC4)c3n2)COC1 [listing 1 of 2 here],scaled lipid accumulation score,[5],0.869 (active)
COCCOc1ccc2c(c1)ncn2-c1ccc2cccc(N3CCC(N)CC3)c2n1 [listing 2 of 2 here],scaled lipid accumulation score,[6],≤ 0
same,scaled lipid accumulation score,[1],0.202
same,scaled lipid accumulation score,[2],0.523
same,scaled lipid accumulation score,[5],0.785
same,scaled lipid accumulation score,[3],0.832
NC1CCN(c2cccc(Cl)n2)CC1,scaled lipid accumulation score,[3],0.62 and 0.499
CC1(COc2ccc3c(c2)ncn3-c2ccc3cccc(N4CCC(N)CC4)c3n2)COC1 [listing 2 of 2 here],scaled lipid accumulation score,[3],0.404
COc1c2c(nc3ccccc13)OC(C(C)(O)CO)C2 (stereo not drawn) [Dubinidine],scaled lipid accumulation score,,≤ 0
O=C(O)CCCC=CCC1C(O)CC(O)C1C=CC(O)COc1cccc(C(F)(F)F)c1 [15(S)-Fluprostenol],scaled lipid accumulation score,[4],≤ 0
CCCCCCCCC=CCCCCCCCCOCCOP(=O)([O-])OCC[N+](C)(C)C [Oleyloxyethyl Phosphorylcholine],scaled lipid accumulation score,[4],≤ 0
CC/C=C\C/C=C\C/C=C\C/C=C\CCCCCCC(=O)OCC [.omega.-3 Arachidonic Acid ethyl ester],scaled lipid accumulation score,[4],≤ 0
CCCCCCCCCCCCCCCCCCCCCCCCC(=O)OC [Pentacosanoic Acid methyl ester],scaled lipid accumulation score,[4],≤ 0
CCCc1cc(C(=O)c2ccc(-c3ccccc3)cc2)ccc1OCCCN1CCCc2c(OC(C)(C)C(=O)O)cccc21,scaled lipid accumulation score,[4],≤ 0
CCCCCCCCC=CCCCCCCCCCCCC(N)=O [13-Docosenamide],scaled lipid accumulation score,[4],≤ 0
[O-][n+]1cccc(CO)c1,scaled lipid accumulation score,[3],≤ 0
CCCCC/C=C\C/C=C\C/C=C\C/C=C\CCCC(=O)OC(CO)CO [2-Arachidonoyl Glycerol],scaled lipid accumulation score,[4],≤ 0
CCCCC/C=C\C/C=C\C/C=C\C/C=C\CCCC(=O)OC(CO)CO [2-Arachidonoylglycerol],scaled lipid accumulation score,[4],0.011
CCCCCCCCCCCCC[N+](C)(C)Cc1ccccc1 [Benzalkonium chloride],scaled lipid accumulation score,[3],0.182
CCCCCCCCCCCCCCCCn1cc[n+](Cc2ccccc2)c1C,scaled lipid accumulation score,[6],≤ -0.001
same,scaled lipid accumulation score,[1],≤ -0.001
same,scaled lipid accumulation score,[2],≤ -0.001
same,scaled lipid accumulation score,[3],0.213 and 0.435
CCCCCCCCCCCCCCCCn1cc[n+](Cc2ccccc2)c1C.[I-],scaled lipid accumulation score,[5],0.92 (active)
"CCCCCCCCCCCCCCCCn1cc[n+](Cc2ccccc2)c1C [eEF-2 Kinase Inhibitor, NH125]",scaled lipid accumulation score,[5],0.247
CC/C=C\C/C=C\C/C=C\CCCCCCCC(=O)N[C@@H](Cc1ccc(O)cc1)C(=O)O [N-(.alpha.-Linolenoyl) Tyrosine],scaled lipid accumulation score,[4],≤ 0
